Test results reported in article PMC6212833.
Screen size: about 2,000 compounds; about 15 (0.8%) showed an effect of 50% or more. The sample holds strong results, similar compounds and a random draw of the others, so the mix is not that of the screen. *1 amine or outer side, *2 acyl side, *3 side chain or, on linkers, in order; H or OH if unused. Where a SMILES comes first, the peptide text is derived from it. Bridges are numbered along the chain shown (N, C = ends). X1 = O=C(CCC[*:2])[*:1]

Test system: Balamuthia mandrillaris (ATCC PRA-291) trophozoites, axenic culture
Experiment: primary screen, percent inhibition; higher = more effect of the substance;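 further: 0% = vehicle wells and 100% = lysate wells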
Conditions: 20 µM
Experimental: Screening of a clinically approved library of compounds, compiled by the Small Molecule Discovery Center (SMDC) at the UCSF, was completed at 20 µM in 0.2% DMSO. All 2,177 drugs in the library were stored as 10 mM stocks dissolved in 100% DMSO (Sigma-Aldrich) at −20°C. B. mandrillaris amoebae were resuspended in axenic medium and distributed into opaque 384-well plates (Corning) at a density of 3,000 amoebae per well using a BioMek NX liquid handler. Negative-control wells were treated with vehicle only (0.2% DMSO in axenic medium), and positive-control wells simulating total destruction of amoebae were seeded with amoeba lysate generated by 3 consecutive freeze-thaw cycles. Following 72 h of incubation, 30 µl of CellTiter Glo reagent (CTG; Promega) was added to each well. The luminescence was measured with a Promega GloMax-Multi+ plate reader at 2, 4, and 8 h after CTG addition. […] The B-score, representing a plate-based statistical approach for correcting row, column, and edge effects, was also calculated for each compound in the library (75).

Row | SMILES | % Inhibition [%]
1 | COc1ccc(OC)c(C(O)C(C)N)c1 (stereo not shown) | 16.7
2 | CCN(CC)C(C)CN1c2ccccc2Sc2ccccc21 (stereo not shown) | 8.27
3 | Cc1cc2nc3c(=O)[nH]c(=O)nc-3n(C[C@H](O)[C@H](O)[C@H](O)CO)c2cc1C | 14.9
4 | C[C@@H]1CC[C@H]2[C@@H](C)C(O)O[C@@H]3O[C@@]4(C)CC[C@@H]1[C@]32OO4 (stereo partly shown) | 56.5
5 | CN(C)c1ccc2nc3ccc(=[N+](C)C)cc-3sc2c1 | 35.9
6 | CO[C@@H]1[C@@H](O[C@@H]2O[C@H](C)[C@@H](O[C@H]3C[C@@](C)(O)[C@H](O)[C@H](C)O3)[C@H](N(C)C)[C@H]2O)[C@@H](CC=O)C[C@@H](C)[C@@H](O[C@H]2CC[C@H](N(C)C)[C@@H](C)O2)/C=C/C=C/C[C@H](C)OC(=O)C[C@H]1O | 4.48
7 | C[C@]12CCC3c4ccc(O)cc4CCC3C1CCC2=O (stereo partly shown) | -7.91
8 | Clc1ccc(C(Cn2ccnc2)OCc2ccsc2Cl)c(Cl)c1 (stereo not shown) [735884-L3] | 5.23
9 | C[C@@H]1CC[C@H]2[C@@H](C)C(=O)O[C@@H]3O[C@@]4(C)CC[C@@H]1[C@]32OO4 | 54.5
10 | CC(=O)S[C@@H]1CC2=CC(=O)CC[C@]2(C)[C@H]2CC[C@@]3(C)[C@@H](CC[C@@]34CCC(=O)O4)C12 (stereo partly shown) | 28
11 | CCCCC(=O)N(Cc1ccc(-c2ccccc2-c2nn[nH]n2)cc1)[C@H](C(=O)O)C(C)C | 21.1
12 | N=C(N)NCC1COC2(CCCCC2)O1 (stereo not shown) | 21.2
13 | Cc1nccn1CC1CCc2c(c3ccccc3n2C)C1=O (stereo not shown) | 16.2
14 | CC(=O)[C@H]1CC[C@H]2[C@@H]3CC=C4C[C@@H](OC(=O)CCC(=O)O)CC[C@]4(C)[C@H]3CC[C@]12C | -6.88
15 | Cc1cc(N)c2ccccc2[n+]1CCCCCCCCCC[n+]1c(C)cc(N)c2ccccc21 | 69
16 | CCN(CC)C(=O)C1(c2ccccc2)CC1CN (stereo not shown) | 21.4
17 | C=CC1=C(C(=O)O)N2C(=O)[C@@H](NC(=O)/C(=N\OCC(=O)O)c3csc(N)n3)[C@H]2SC1 | 6.01
18 | OC(CNCC(O)C1CCc2cc(F)ccc2O1)C1CCc2cc(F)ccc2O1 (stereo not shown) | 6.6
19 | C[C@H]1[C@H](OC(=O)CCC(=O)O)O[C@@H]2O[C@@]3(C)CC[C@H]4[C@H](C)CC[C@@H]1[C@@]24OO3 | 56.1
20 | CCCCC1=NC2(CCCC2)C(=O)N1Cc1ccc(-c2ccccc2-c2nn[nH]n2)cc1 | 14.7
21 | CCN(CC)CCNc1ccc(CO)c2sc3ccccc3c(=O)c12 | 0.0147
22 | CN/C(=C\[N+](=O)[O-])NCCSCc1ccc(CN(C)C)o1 | 68.1
23 | CC(CC(C(N)=O)(c1ccccc1)c1ccccc1)N(C)C (stereo not shown) | 14.2
24 | COc1ccc(-n2nc(CCC(=O)N(C)O)cc2-c2ccc(Cl)cc2)cc1 | 16
25 | CCCCCCCCCCOc1cc2c(O)c(C(=O)OCC)cnc2cc1OCC | -12.8
26 | Nc1c(Br)cc(Br)cc1CNC1CCC(O)CC1 (stereo not shown) | 20.4

Row | SMILES | % Inhibition [%]
27 | CC[C@@H](C(=O)[C@@H](C)[C@@H](O)[C@H](C)[C@@H]1O[C@@H]([C@@H](CC)C(=O)O)CC[C@@H]1C)[C@H]1OC2(C=C[C@@H](O)[C@]3(CC[C@@](C)([C@H]4CC[C@](O)(CC)[C@H](C)O4)O3)O2)[C@H](C)C[C@@H]1C (stereo partly shown) | 19.1
28 | C[C@H]1[C@@H](OC(=O)CCC(=O)O)O[C@@H]2O[C@]3(C)CC[C@H]4[C@H](C)CC[C@@H]1[C@@]24OO3 | 52.3
29 | C[C@@H]1[C@H](O)[C@@H](C)/C=C/C=C/C=C/C=C/C=C/C=C/C=C/[C@H](O[C@@H]2O[C@H](C)[C@@H](O)[C@H](N)[C@@H]2O)C[C@@H]2O[C@](O)(C[C@@H](O)C[C@@H](O)[C@H](O)CC[C@@H](O)C[C@@H](O)CC(=O)O[C@H]1C)C[C@H](O)[C@H]2C(=O)O | 25.1
30 | CCN(CC)CCNC(=O)c1c(C)[nH]c(/C=C2\C(=O)Nc3ccc(F)cc32)c1C | 6.48
31 | C=CCC1(C(C)CCC)C(=O)NC(=O)NC1=O (stereo not shown) | 11.2
32 | CNCCCC12CCC(c3ccccc31)c1ccccc12 | 15.2
33 | CCCCC[C@H](O)/C=C/[C@H]1[C@H](O)CC(=O)[C@@H]1CCCCCCC(=O)O [285959-L6] | -5.58
34 | CCC(=O)OCC(=O)[C@@]1(OC(=O)CC)[C@H](C)CC2C3C([C@@H](O)C[C@@]21C)[C@@]1(C)C=CC(=O)C=C1C[C@H]3Cl (stereo partly shown) | 13.3
35 | C[N+](C)(C)CCOC(N)=O | -7.4
36 | Clc1ccccc1CN1CCc2sccc2C1 | 30.2
37 | Cc1cnc(C(=O)O)c[n+]1[O-] | 0.14
38 | CNCCC[C@]12CC[C@H](c3ccccc31)c1ccccc12 | 23.8
39 | O=C(O)CCCCC1CCSS1 (stereo not shown) | 21.9
40 | C[C@]12C=CC(=O)C=C1CCC1C2[C@@H](O)C[C@@]2(C)C1CC[C@]2(O)C(=O)COP(=O)(O)O (stereo partly shown) | 5.73
41 | O=C(O)c1ccccc1-c1c2cc(I)c(=O)c(I)c-2oc2c(I)c(O)c(I)cc12 | 66.4
42 | CC[C@H](C)[C@@H]1NC(=O)[C@H](Cc2ccc(OC)cc2)NC(=O)CCCSC[C@@H](C(=O)N2CCC[C@H]2C(=O)N[C@@H](CC(C)C)C(=O)NCC(N)=O)NC(=O)[C@H](CC(N)=O)NC(=O)[C@H](CCC(N)=O)NC1=O (Y(Me)IQNCPLG-NH2; linker N-5 via X1) | 9.07
43 | CC[C@H]1OC(=O)[C@H](C)[C@@H](O[C@H]2C[C@@](C)(OC)[C@@H](O)[C@H](C)O2)[C@H](C)[C@@H](O[C@@H]2O[C@H](C)C[C@H](N(C)C)[C@H]2O)[C@](C)(O)C[C@@H](C)C(=O)[C@H](C)[C@@H](O)[C@]1(C)O [129937-L7] | 19.9
44 | O=C(O)CCC(=O)OC[C@@H](NC(=O)C(Cl)Cl)[C@H](O)c1ccc([N+](=O)[O-])cc1 | -36.5
45 | S=P(N1CC1)(N1CC1)N1CC1 | 27.8
46 | Cc1c(N(C)C)c(=O)n(-c2ccccc2)n1C | 29.7
47 | NC[C@H]1O[C@H](O[C@H]2[C@H](O)[C@@H](O[C@H]3O[C@H](CO)[C@@H](O)[C@H](N)[C@H]3O)[C@H](N)C[C@@H]2N)[C@H](O)[C@@H](O)[C@@H]1O | 16
48 | CCCCCCCCCCCCCCCC[N+](C)(C)C | 56.1
49 | CN(C)CCC[C@@]1(c2ccc(F)cc2)OCc2cc(C#N)ccc21 [131042-L5] | 29.1
50 | OC[C@H]1O[C@H](O[C@H]2[C@H](O)[C@@H](O)[C@H](O)O[C@@H]2CO)[C@H](O)[C@@H](O)[C@@H]1O | 17.5
51 | C=Cc1c(C)c2[n]3c1C=C1C(C)=C(CC)C4=[N+]1[Cu]31[n]3c(c(C)c(C(=O)O)c3=C(CC(=O)O)C3=[N+]1C(=C2)C(C)C3CCC(=O)O)=C4 (stereo not shown) | -2.1
52 | CCNC(=O)CCC/C=C\C[C@@H]1[C@@H](/C=C/[C@@H](O)CCc2ccccc2)[C@H](O)C[C@@H]1O | 22.9

Row | SMILES | % Inhibition [%]
53 | CO/N=C(\C(=O)NC1C(=O)N2C(C(=O)OCOC(=O)C(C)(C)C)=C(/C=C\c3scnc3C)CSC12)c1csc(N)n1 (stereo not shown) | -4.68
54 | CC(=O)OCC(=O)[C@@]1(O)CC[C@H]2[C@@H]3CCC4=CC(=O)CC[C@]4(C)[C@@]3(F)[C@@H](O)C[C@@]21C | 17.7
55 | O=C(Nc1ccccc1)OCC(CN1CCCCC1)OC(=O)Nc1ccccc1 (stereo not shown) | 9.34
56 | O=c1c2ccccc2[se]n1-c1ccccc1 | 19.3
57 | CC(=O)Nc1c(I)c(C(=O)N[C@H]2C(O)O[C@H](CO)[C@@H](O)[C@@H]2O)c(I)c(N(C)C(C)=O)c1I (stereo partly shown) | 8.04
58 | Cc1cccc(C)c1NC1=NCCCS1 | 8.96
59 | O=C(Nc1cccc2c(=O)cc(-c3nn[nH]n3)oc12)c1ccc(OCCCCc2ccccc2)cc1 | -2.25
60 | CCCc1nc(C(C)(C)O)c(C(=O)O)n1Cc1ccc(-c2ccccc2-c2nn[nH]n2)cc1 | 21.5
61 | C[N+]1(C)C2CC(OC(=O)[C@@H](CO)c3ccccc3)CC1C1OC12 (stereo partly shown) | 15.9
62 | C[N+]1(C)[C@H]2CC(OC(=O)[C@H](CO)c3ccccc3)C[C@H]1C1OC12 (stereo partly shown) | 14.3
63 | C[C@@H]1O[C@@H](O[C@H]2C[C@@H](O)[C@]3(CO)[C@H]4[C@H](O)C[C@]5(C)[C@@H](C6=CC(=O)OC6)CC[C@]5(O)[C@@H]4CC[C@]3(O)C2)[C@H](O)[C@H](O)[C@H]1O | 10.8
64 | O=C(O)COC(=O)Cc1ccccc1Nc1c(Cl)cccc1Cl | -10.4
65 | CC[C@H]1OC(=O)[C@H](C)[C@@H](O[C@H]2C[C@@](C)(OC)[C@@H](O)[C@H](C)O2)[C@H](C)[C@@H](O[C@@H]2O[C@H](C)C[C@H](N(C)C)[C@H]2O)[C@](C)(O)C[C@@H](C)CN(C)[C@H](C)[C@@H](O)[C@]1(C)O | 23.9
66 | CCC(=O)NCC[C@@H]1CCc2ccc3c(c21)CCO3 | 16.9
67 | CO/N=C(/C(=O)NC1C(=O)N2C(C(=O)O)=C(C[N+]3(C)CCCC3)CSC12)c1csc(N)n1 (stereo not shown) | 21.4
68 | COc1cc2nc(N(C)CCCNC(=O)C3CCCO3)nc(N)c2cc1OC (stereo not shown) | 24.3
69 | O=S(=O)(O)CCSSCCS(=O)(=O)O | 37.4
70 | O=C(O)CCCc1ccc(N(CCCl)CCCl)cc1 | -32.3
71 | CC(=O)Oc1cc(C(C)C)c(OCCN(C)C)cc1C | 24.8
72 | Cc1nnc2n1-c1ccc(Cl)cc1C(c1ccccc1)=NC2 | -8.66
73 | COc1ccccc1N1CCN(CCCNc2cc(=O)n(C)c(=O)n2C)CC1 | 37.2
74 | CC(=O)OCC(=O)[C@@]1(O)CCC2C3CCC4=CC(=O)C=C[C@]4(C)[C@@]3(F)[C@@H](O)C[C@@]21C (stereo partly shown) | 15.9
75 | O=C(O)c1ccc[n+]([O-])c1 | 20.7
76 | N=C(NCCCCCCNC(=N)NC(=N)Nc1ccc(Cl)cc1)NC(=N)Nc1ccc(Cl)cc1 | 63.6
